In all, about 310,000 compounds went through this assay and about 14,000 (4.5%) showed an effect of 50% or more. The effect is printed as a negative number. This excerpt belongs to a sample that is enriched for strong results.
molecular target: human ether-à-go-go-related gene (hERG) potassium channel (human, UniProt Q12809); test: primary screen, population patch clamp on CHO cells stably expressing hERG; higher = less effect of the substance
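Note: peak tail current of the secondary pulse compared with the same well before compound.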

human ether-à-go-go-related gene (hERG) potassium channel, sequence (Q12809 whole entry, looked up): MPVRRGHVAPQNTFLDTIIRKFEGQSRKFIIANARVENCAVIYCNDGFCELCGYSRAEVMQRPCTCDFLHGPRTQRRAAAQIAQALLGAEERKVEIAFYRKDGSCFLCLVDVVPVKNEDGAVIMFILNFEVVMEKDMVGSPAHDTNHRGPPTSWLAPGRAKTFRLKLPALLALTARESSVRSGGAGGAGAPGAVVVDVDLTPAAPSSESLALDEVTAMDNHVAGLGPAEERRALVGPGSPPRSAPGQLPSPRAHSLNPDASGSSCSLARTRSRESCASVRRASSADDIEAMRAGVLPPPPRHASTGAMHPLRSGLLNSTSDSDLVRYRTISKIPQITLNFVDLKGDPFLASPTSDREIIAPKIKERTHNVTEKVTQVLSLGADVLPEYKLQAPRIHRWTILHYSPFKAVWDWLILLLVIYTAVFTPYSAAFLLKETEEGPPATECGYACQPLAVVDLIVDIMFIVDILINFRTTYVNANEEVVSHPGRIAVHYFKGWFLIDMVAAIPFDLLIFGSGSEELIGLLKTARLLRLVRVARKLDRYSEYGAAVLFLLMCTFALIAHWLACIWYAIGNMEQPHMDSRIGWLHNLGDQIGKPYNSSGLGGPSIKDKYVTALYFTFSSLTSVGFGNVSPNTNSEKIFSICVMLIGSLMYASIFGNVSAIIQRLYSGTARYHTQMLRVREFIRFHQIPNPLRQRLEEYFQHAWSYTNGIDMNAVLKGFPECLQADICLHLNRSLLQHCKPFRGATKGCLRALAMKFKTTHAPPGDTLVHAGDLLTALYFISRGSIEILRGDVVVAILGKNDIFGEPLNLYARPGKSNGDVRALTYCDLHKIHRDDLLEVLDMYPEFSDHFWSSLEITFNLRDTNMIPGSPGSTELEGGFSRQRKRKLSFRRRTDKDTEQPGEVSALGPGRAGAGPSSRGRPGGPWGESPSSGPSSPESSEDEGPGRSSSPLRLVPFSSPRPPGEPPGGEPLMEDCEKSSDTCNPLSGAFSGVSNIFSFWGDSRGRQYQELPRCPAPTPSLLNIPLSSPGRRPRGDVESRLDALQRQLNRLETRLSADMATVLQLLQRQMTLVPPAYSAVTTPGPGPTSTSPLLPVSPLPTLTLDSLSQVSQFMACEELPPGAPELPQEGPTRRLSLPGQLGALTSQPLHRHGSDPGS

Structure (SMILES)	hERG current change (%, negative = inhibition) at 10uM
Cc1oc2c(c(C)cc3oc(=O)c(CC(=O)N[C@H](C(=O)O)C(C)C)c(C)c32)c1C	15.2%
O=C(CSc1nnc(-c2ccc(O)cc2)n1Cc1ccco1)c1cccs1	-14.9%
O=C(Nc1ccc(Cl)cc1)C1CCCN(C2=NS(=O)(=O)c3ccccc32)C1 (stereo not drawn)	-60%
Cc1ccc(NC(=O)c2ccccc2Br)cc1S(=O)(=O)N(C)C	-1.84%
CCn1cc(CNC(=O)/C=C/c2ccc([N+](=O)[O-])cc2)c(C)n1	-33%
CCOc1ccc(N(CC(=O)NC2CCCCC2)C(=O)CCC(=O)Nc2ccccn2)cc1	-23.3%
O=C(Nc1ccc(Cc2ccncc2)cc1)c1ccc(N2CCOCC2)c([N+](=O)[O-])c1	-59.1%
O=C(O)[C@@H](O)c1ccccc1	6.63%
O=C(Oc1coc(CSc2ncccn2)cc1=O)c1cccc([N+](=O)[O-])c1	-81.3%
CCN(CC)CCNC(=O)C(C)c1nn(C)c(=O)c2ccccc12 (stereo not drawn)	8.67%
CCn1c(SCC(=O)Nc2c(C#N)cnn2-c2ccccc2)nnc1-c1cccs1	-13.6%
O=C(CSc1ccccc1)OCC(=O)N1CCN(C(=O)c2ccco2)CC1	-27%
CCN1CCN(c2nc3ccccc3n3cnnc23)CC1	-14.8%
CCOC(=O)N1CCC(N(CCCOC)C(=O)Nc2ccc(CC)cc2)CC1	-48.6%
COc1ccc(C)cc1NC(=O)c1cc2c(s1)CCC2	-5.71%
Cc1ccc2c(CN3CCN(S(=O)(=O)c4ccccc4C(F)(F)F)CC3)cc(=O)oc2c1	-57.3%
COc1cccc(N2CCN(CC(=O)NCc3ccccc3)CC2)c1	-5.53%
CC(C)C[C@@H](C(=O)NC1CC1)N1C(=O)N2CCc3c([nH]c4ccccc34)[C@@]2(C)C1=O	-15%
O=C(c1ccco1)N1CCC(c2nc(-c3ccccc3Cl)no2)CC1	-11.5%
COc1ccc(NC(=O)c2cc3ccccc3o2)cc1OC	-3.22%
Cc1cccn2c(=O)nc(SCC(=O)N3CC(C)OC(C)C3)nc12 (stereo not drawn)	1.96%
CN1CCN(c2ccc(C(N)=O)cc2[N+](=O)[O-])CC1	7.57%
CCCCN(C(=O)NC(=O)Nc1ccccc1OC)S(C)(=O)=O	-2.42%

Structure (SMILES)	hERG current change (%, negative = inhibition) at 10uM
COc1ccc(/C=C/C2=NC(=C\N(C)C)/C(=O)O2)cc1	-37.6%
CC(SC1=Nc2ccccc2C2CC=NN12)C(=O)NC1(C#N)CCCCC1 (stereo not drawn)	-19.8%
CCOCCCN=Cc1c(O)n(Cc2ccccc2)c(=O)[nH]c1=O	-4.85%
CCOC(=O)N1CCN(Cc2nc3cc(NC(=O)c4cccs4)ccc3n2C)CC1	-74.7%
CN(CC(CC(=O)Nc1nncs1)c1ccccc1)S(=O)(=O)c1ccc(Br)cc1 (stereo not drawn)	-55.4%
CCN1C(=O)c2cccc3c(S(=O)(=O)NCC4CCCO4)ccc1c23 (stereo not drawn)	1.95%
Cc1c(C(=O)NCc2ccccc2CN2CCCC2)oc2c(F)cccc12	-70.5%
O=C(Nc1cccc(F)c1)NC1CC2CCCC(C1)N2C1CC1 (stereo not drawn)	-8.34%
COc1ccc(C(=O)N2CCCC2)cc1	-2.88%
O=C(Cc1ccc([N+](=O)[O-])cc1)N/N=C/c1cccnc1	-9.63%
CCc1cc(=O)oc2cc(C)cc(OCC(=O)NC3CCN(Cc4ccccc4)CC3)c12	-36%
NC(=O)N/N=C/c1ccc(-c2cccc(C(F)(F)F)c2)o1	-4.87%
Cc1nnc2ccc(-c3cccc(NS(C)(=O)=O)c3)nn12	-17.1%
CCc1noc(C)c1C(=O)OCC(=O)N(CC)c1c(N)n(Cc2ccccc2)c(=O)[nH]c1=O	10.9%
COc1ccc2nc(N3CCCC3)[nH]c2c1.Cl	-15.7%
CC(C)C(NC(=O)c1ccc2c(c1)OCO2)C(=O)N/N=C\c1ccco1 (stereo not drawn)	2.3%
COc1ccc(-n2cccc2C=O)cc1	16.7%
CCc1ccccc1NC(=O)COc1cccc(-n2cnnn2)c1	-8.5%
O=C(c1cc2sccc2n1Cc1ccccc1)N1CCCc2ccccc21	1.8%
CCN(CC)C(=O)COc1ccc(/C(C)=N/NC(=O)c2ccccc2Br)cc1	8.89%
CC(Cc1ccccc1Sc1ccccc1)N(C)C.O=C(O)/C=C\C(=O)O (stereo not drawn)	-69.5%
CN(Cc1ccccc1NCC(=O)Nc1ccccc1C#N)C1CCCCC1	-33%
CCN(CC)C(=O)CSc1nc2ccccc2c(=O)[nH]1	12.5%

Structure (SMILES)	hERG current change (%, negative = inhibition) at 10uM
O=C(CN1CCN(c2ccc([N+](=O)[O-])cc2)CC1)c1ccccc1	-75%
C/C=C/c1ccc(OCCOCCNCc2ccccc2)c(OC)c1.O=C(O)C(=O)O	-37%
O=C(COc1ccc2ccccc2c1)N1CCN(C(=O)c2cccs2)CC1	-50%
c1ccc(-c2nc(N3CCCC3)nc3ccccc23)cc1	8.87%
O=C(NCCCn1ccnc1)/C(=C/c1ccco1)NC(=O)c1ccco1	-45.6%
CCCCOc1ccc(C(=O)N/C(=C/C=C/c2ccccc2)C(=O)NCCCO)cc1	-28.7%
CC(C)C[C@@H](CO)N1CCN(Cc2cccnc2)CCC1=O	3.69%
O=C(NCCCN1CCN(c2ccc(F)cc2)CC1)Nc1ccc([N+](=O)[O-])cc1	-73.9%
CCOc1ccc(S(=O)(=O)N(CC)CC(=O)N2CCOCC2)cc1C	6.73%
CC1(C)Cc2c(sc3nc4n(-c5ccccc5)c(=O)c(CCC(=O)O)nn4c(=O)c23)CO1	12.9%
Cc1ccc2[nH]c(=O)c(CN(CCCN3CCOCC3)C(=O)Nc3ccc(Cl)cc3)cc2c1	-71.7%
CC(C)(C)n1cnc2cc(NCc3ccc(Br)cc3)ccc21	-69.2%
COc1ccccc1NC(=O)c1cc(S(=O)(=O)N2CCC3(CC2)OCCO3)ccc1F	-4.73%
CCOc1ccc(Nc2nc(N)nc(CCl)n2)cc1	-8.2%
COc1ccc(C(CNC(=O)c2cccc(S(=O)(=O)NCc3ccccc3)c2)N(C)C)cc1 (stereo not drawn)	-24.3%
CCN(CC)CCN(C(=O)c1c(F)cccc1F)c1nc2cc(C)cc(C)c2s1.Cl	-11.1%
CC(=O)N1CCN(c2ccc([N+](=O)[O-])cc2)CC1	-55.9%
CCN1CCN(c2ncnc3sc(C)c(-c4ccccc4)c23)CC1	-57.1%
CC(=O)Nc1ccc(Oc2cc(NC(C)=O)cc([N+](=O)[O-])c2)cc1	6.36%
CCNS(=O)(=O)c1ccc(CCC(=O)NCCC2=CCCCC2)cc1	-23.6%
CCCCn1c(N)c(N(CCOC)C(=O)CSCC(=O)Nc2cccc(C)c2)c(=O)[nH]c1=O	11.5%
CCCCC(c1nnnn1C1CCCC1)N1CCN(C2CCCCC2)CC1 (stereo not drawn)	-69.8%
CCc1ccc(NC2=NC(C(=O)NC3CCCCC3)CC(=O)N2)cc1 (stereo not drawn)	14.9%

Structure (SMILES)	hERG current change (%, negative = inhibition) at 10uM
CCOC(=O)CSc1ccc2nnc(-c3ccncc3)n2n1	-31.4%
CCOC(=O)c1ccc(NC(=O)CC2C(=O)N(c3ccccc3)C(=O)N2CCCOC)cc1 (stereo not drawn)	-4.49%
O=C(Cc1ccccc1)N/N=C/c1ccccc1Cl	2.14%
Cc1cccc(C)c1-n1nnnc1C(C)(C)N1CCN(N=O)CC1	14.7%
O=C(Nc1ccncc1)C1CCN(S(=O)(=O)c2ccc(Cl)c(C(F)(F)F)c2)CC1	-69.9%
CCCCC(=Nc1ccccc1OC)C1=C(O)CC(c2ccccc2)CC1=O (stereo not drawn)	3.11%
Cc1[nH]c2ccccc2c1C(=O)/C=C/c1ccccc1	8.96%
CN(C)c1ccc(Nc2cc(Cl)ncn2)cc1	1.65%
Cc1c(C(=O)NCc2ccccc2)oc2ccc(S(=O)(=O)N3CCCC3)cc12	2.65%
COc1cc(OC)c(C(=O)Nc2ccncc2)cc1OC	7.83%
Cc1ccc(C(=O)NC(=S)Nc2ccc(N3CCOCC3)cc2)cc1C	-7.53%
Br.COC(=O)Cn1c(=N)n(CCN2CCCCC2)c2ccccc21	-19.2%
Cc1nn(Cc2ccccc2Cl)c(Cl)c1C(=O)O	8.83%
COCCNC(=O)c1cn(C)c2ccc(S(=O)(=O)N(C)C3CCCCC3)cc2c1=O	-27.7%
COc1ccc(CN2CCC(C(=O)Nc3ccc(Oc4ccccc4)nc3)CC2)cc1F	-71.6%
CC1CCCC(C(=O)O)N1C(=O)CCSC(=O)c1ccccc1 (stereo not drawn)	-0.246%
CN(CCCC(=O)NCc1ccc2c(c1)OCO2)S(=O)(=O)c1ccc([N+](=O)[O-])cc1	-68.1%
CC1=NN(c2ccccc2)C(=O)C1C(=O)c1cc([N+](=O)[O-])cc([N+](=O)[O-])c1 (stereo not drawn)	2%
CCCc1cc(=O)[nH]c(-n2[nH]c3c(c2=O)CCCC3)n1	13.9%
CCN1CCN(C(c2ccccc2)c2nnnn2Cc2ccc3c(c2)OCO3)CC1.Cl (stereo not drawn)	-39.1%
Cc1cccc(C)c1NC(=S)N(CCCN1CCCCC1)Cc1ccco1	-25.7%

— publication PMC4336329 (PLoS ONE, 2015)
